Measurements as given in ChEMBL document CHEMBL1961873, “Compounds: GSK PKIS; Assays: Nanosyn kinase panel” (2012).

Assays:
[1] = system: Epidermal growth factor receptor (Homo sapiens), P00533 [T790M]; settings: at 1 µM
[2] = system: Epidermal growth factor receptor (Homo sapiens), P00533 [L858R,T790M]; settings: at 0.1 µM
[3] = system: Epidermal growth factor receptor (Homo sapiens), P00533 [L858R,T790M]; settings: at 1 µM
[4] = target: Ephrin type-A receptor 2 (Homo sapiens) (UniProt P29317); settings: at 0.1 µM
[5] = target: Ephrin type-A receptor 2 (Homo sapiens) (UniProt P29317); settings: at 1 µM
[6] = target: T1, Ephrin type-A receptor 3 (Homo sapiens) (UniProt P29320); settings: at 0.1 µM
T1 sequence (whole entry): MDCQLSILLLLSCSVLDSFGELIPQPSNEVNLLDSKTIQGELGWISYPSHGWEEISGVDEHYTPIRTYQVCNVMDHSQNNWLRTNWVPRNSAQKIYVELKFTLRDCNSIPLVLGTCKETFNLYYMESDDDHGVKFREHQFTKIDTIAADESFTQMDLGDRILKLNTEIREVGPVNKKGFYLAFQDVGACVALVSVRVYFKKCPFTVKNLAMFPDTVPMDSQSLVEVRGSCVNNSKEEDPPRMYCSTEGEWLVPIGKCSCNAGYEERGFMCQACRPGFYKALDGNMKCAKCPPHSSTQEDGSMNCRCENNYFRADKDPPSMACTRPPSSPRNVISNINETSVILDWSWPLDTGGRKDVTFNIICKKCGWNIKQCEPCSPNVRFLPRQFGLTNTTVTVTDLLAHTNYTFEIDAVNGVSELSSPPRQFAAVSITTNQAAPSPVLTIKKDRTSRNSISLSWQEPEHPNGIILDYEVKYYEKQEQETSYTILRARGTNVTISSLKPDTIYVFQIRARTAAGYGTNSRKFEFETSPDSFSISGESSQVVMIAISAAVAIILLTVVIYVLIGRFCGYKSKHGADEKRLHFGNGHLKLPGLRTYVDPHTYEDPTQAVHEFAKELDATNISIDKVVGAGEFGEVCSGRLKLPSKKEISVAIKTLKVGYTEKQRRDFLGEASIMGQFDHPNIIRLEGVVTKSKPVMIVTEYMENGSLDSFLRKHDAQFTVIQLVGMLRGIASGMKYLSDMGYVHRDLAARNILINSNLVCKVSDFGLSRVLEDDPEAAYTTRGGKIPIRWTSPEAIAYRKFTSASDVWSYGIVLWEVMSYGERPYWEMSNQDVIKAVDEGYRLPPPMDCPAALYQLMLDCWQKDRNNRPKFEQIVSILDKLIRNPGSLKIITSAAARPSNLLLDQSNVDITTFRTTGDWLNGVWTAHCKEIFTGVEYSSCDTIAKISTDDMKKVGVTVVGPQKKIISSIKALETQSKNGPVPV

[7] = target: T1, Ephrin type-A receptor 3 (Homo sapiens); settings: at 1 µM
[8] = target: Ephrin type-A receptor 4 (Homo sapiens) (UniProt P54764); settings: at 0.1 µM
[9] = target: Ephrin type-A receptor 4 (Homo sapiens) (UniProt P54764); settings: at 1 µM
[10] = target: T2, Ephrin type-B receptor 2 (Homo sapiens) (UniProt P29323); settings: at 0.1 µM;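 further: reported as mean inhibition of EPHB2, from the GSK PKIS dataset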
T2 sequence (whole entry): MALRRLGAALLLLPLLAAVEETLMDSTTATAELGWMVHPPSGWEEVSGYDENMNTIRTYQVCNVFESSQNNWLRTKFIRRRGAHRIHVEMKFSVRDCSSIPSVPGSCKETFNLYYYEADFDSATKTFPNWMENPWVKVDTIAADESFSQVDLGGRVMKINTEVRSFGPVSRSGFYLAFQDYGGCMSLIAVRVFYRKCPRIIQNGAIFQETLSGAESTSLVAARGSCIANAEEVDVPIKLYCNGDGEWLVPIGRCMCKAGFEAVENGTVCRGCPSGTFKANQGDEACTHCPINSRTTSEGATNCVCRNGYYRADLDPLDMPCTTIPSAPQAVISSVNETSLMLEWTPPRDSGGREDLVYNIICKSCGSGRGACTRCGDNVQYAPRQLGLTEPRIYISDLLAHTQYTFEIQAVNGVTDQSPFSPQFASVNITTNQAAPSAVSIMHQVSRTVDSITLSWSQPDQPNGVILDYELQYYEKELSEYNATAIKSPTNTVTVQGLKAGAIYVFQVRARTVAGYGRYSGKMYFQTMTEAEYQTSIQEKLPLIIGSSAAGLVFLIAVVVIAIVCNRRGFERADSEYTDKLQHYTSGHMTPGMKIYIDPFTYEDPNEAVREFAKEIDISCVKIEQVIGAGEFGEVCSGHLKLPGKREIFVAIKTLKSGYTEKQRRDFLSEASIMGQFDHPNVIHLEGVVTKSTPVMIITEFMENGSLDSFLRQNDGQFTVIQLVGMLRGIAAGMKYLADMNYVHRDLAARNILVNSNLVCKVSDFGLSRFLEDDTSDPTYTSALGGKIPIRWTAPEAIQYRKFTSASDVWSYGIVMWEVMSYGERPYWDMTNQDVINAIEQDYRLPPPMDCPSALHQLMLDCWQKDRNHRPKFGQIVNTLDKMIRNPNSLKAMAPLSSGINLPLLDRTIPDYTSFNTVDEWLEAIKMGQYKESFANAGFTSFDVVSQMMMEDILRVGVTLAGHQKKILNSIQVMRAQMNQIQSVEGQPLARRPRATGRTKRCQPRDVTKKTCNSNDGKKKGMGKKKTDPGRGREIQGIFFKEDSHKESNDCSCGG

Epidermal growth factor receptor (Homo sapiens), P00533 [T790M], sequence (P00533 whole entry T790M): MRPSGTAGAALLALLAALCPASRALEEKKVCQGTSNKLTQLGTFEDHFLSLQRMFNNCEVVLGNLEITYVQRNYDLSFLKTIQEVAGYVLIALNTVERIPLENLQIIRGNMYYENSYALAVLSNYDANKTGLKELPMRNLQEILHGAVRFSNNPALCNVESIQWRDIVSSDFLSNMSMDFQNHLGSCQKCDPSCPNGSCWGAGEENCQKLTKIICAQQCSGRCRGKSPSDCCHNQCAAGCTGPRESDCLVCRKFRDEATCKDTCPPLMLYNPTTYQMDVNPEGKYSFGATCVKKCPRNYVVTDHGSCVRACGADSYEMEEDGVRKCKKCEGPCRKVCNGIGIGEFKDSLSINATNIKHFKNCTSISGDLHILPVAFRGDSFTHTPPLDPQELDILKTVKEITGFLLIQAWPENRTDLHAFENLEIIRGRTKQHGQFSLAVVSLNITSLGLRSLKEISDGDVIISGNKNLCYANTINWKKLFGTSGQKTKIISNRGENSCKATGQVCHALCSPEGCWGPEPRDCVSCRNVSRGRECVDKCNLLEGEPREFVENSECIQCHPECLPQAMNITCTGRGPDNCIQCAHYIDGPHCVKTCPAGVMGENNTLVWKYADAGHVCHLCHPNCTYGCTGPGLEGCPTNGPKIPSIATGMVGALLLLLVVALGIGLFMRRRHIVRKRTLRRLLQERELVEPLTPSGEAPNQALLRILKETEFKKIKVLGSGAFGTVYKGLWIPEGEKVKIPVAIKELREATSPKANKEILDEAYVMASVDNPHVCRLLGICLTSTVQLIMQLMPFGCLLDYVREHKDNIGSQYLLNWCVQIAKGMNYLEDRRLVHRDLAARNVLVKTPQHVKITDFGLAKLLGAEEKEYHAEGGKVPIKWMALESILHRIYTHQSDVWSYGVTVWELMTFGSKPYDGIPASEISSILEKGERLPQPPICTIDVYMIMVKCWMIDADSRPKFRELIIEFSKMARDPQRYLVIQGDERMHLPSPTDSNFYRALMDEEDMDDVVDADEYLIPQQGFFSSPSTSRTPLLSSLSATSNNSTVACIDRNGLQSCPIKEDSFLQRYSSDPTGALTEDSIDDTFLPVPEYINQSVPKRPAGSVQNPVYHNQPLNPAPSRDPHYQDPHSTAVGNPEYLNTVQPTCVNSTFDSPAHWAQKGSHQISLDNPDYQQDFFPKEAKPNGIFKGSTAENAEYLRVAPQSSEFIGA
Ephrin type-A receptor 2 (Homo sapiens), sequence (P29317 whole entry): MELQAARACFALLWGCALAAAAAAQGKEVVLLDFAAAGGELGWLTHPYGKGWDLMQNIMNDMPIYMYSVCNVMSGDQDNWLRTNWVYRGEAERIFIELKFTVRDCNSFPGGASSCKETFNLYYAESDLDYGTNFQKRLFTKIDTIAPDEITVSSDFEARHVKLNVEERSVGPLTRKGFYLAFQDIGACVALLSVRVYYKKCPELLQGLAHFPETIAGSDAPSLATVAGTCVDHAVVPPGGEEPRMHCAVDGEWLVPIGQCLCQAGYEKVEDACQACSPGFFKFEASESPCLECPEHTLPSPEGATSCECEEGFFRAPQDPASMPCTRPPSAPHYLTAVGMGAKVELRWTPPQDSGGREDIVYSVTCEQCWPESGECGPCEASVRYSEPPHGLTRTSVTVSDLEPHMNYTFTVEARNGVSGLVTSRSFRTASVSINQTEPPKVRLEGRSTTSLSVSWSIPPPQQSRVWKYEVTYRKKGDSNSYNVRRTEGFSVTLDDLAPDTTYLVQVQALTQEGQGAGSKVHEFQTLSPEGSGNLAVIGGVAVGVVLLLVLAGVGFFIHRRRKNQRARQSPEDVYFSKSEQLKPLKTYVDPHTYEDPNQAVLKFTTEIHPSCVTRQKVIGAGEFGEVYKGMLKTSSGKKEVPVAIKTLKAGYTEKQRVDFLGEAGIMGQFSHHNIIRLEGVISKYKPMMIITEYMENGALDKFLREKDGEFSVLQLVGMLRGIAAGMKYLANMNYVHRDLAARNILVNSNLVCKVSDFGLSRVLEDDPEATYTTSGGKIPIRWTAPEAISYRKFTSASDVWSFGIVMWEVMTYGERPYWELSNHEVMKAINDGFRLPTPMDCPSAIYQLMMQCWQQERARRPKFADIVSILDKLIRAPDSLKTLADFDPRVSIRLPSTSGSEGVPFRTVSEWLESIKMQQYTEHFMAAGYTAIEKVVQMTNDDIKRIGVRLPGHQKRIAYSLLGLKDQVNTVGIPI
Epidermal growth factor receptor (Homo sapiens), P00533 [L858R,T790M], sequence (P00533 whole entry T790M/L858R, looked up): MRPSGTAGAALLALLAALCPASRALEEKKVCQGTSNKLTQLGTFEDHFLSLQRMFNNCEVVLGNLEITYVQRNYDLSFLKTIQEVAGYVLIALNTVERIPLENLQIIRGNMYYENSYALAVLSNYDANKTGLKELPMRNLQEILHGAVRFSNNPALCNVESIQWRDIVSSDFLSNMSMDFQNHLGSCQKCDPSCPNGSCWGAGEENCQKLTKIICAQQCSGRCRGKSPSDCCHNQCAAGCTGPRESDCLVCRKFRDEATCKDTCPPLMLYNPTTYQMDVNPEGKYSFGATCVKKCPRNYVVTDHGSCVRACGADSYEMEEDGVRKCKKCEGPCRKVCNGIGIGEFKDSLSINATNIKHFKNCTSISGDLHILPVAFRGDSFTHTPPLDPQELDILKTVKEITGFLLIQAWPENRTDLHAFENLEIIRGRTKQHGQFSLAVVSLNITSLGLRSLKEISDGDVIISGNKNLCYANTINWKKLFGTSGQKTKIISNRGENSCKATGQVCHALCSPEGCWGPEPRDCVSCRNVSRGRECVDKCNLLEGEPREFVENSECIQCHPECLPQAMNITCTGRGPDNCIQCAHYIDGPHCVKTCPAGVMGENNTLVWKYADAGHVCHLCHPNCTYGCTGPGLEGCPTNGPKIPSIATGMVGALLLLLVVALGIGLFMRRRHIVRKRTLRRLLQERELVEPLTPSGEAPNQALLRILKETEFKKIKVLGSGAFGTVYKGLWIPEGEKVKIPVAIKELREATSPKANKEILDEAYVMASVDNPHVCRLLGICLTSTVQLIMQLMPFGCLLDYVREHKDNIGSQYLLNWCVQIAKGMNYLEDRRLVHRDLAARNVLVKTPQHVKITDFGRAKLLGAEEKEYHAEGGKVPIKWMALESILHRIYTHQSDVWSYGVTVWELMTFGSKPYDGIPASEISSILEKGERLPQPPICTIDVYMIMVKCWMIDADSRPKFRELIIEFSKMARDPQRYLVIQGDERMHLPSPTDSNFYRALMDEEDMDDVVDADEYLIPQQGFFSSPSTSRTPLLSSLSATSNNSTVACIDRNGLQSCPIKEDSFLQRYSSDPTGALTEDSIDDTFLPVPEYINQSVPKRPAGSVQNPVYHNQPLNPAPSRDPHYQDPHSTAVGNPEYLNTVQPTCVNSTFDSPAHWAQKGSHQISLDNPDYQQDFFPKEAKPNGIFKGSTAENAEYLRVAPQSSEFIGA
Ephrin type-A receptor 4 (Homo sapiens), sequence (P54764 whole entry): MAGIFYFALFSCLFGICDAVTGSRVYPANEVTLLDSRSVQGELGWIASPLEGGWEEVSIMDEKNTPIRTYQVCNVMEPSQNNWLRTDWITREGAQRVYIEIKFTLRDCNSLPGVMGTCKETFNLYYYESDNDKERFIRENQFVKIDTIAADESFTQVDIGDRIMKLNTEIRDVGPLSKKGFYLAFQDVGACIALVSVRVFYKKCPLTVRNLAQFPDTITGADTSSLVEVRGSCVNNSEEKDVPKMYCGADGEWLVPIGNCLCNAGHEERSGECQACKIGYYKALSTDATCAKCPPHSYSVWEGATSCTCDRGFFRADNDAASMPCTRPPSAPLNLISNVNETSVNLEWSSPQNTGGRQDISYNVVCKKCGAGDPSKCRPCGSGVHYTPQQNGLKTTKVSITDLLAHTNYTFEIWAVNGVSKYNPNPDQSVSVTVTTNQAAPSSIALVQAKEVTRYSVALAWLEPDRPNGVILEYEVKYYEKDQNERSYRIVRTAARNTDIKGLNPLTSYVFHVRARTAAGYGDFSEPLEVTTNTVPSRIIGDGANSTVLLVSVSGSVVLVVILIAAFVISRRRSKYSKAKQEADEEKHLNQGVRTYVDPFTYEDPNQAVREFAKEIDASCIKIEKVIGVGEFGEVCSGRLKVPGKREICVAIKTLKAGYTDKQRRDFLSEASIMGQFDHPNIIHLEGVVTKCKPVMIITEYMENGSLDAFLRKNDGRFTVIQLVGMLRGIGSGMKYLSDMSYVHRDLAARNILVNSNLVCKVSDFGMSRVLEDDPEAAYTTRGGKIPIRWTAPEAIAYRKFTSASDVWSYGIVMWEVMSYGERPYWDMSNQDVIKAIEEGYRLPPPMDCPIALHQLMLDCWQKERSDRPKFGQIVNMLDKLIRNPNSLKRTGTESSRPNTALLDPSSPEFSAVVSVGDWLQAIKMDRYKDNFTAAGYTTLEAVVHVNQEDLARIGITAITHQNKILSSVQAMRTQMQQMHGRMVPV

SMILES	inhibition [1] [%]	inhibition [2] [%]	inhibition [3] [%]	inhibition [4] [%]	inhibition [5] [%]	inhibition [6] [%]	inhibition [7] [%]	inhibition [8] [%]	inhibition [9] [%]	inhibition [10] [%]
CN(C)c1ccc2c(c1)/C(=C/Nc1ccc(S(N)(=O)=O)cc1)C(=O)N2	0.66	0.14	6.28	-2.54	-2.52	2.63	3.13	-0.17	1.13	3.5
Fc1ccc(-c2ncn(C3CCNCC3)c2-c2ccnc(Oc3ccc(F)c(F)c3)n2)cc1	1.67	2.65	1.47	-2.47	-2.72	-1.56	0.81	6.95	9.68	6.59
CCS(=O)(=O)c1ccc(OC)c(Nc2ncc(-c3cccc(-c4ccccc4F)c3)o2)c1	0.84	3.32	5.25	-1.44	-0.56	-1.38	4.18	2.37	2.94	5.91
C/C(Nc1ccc(S(N)(=O)=O)cc1)=C1/C(=O)Nc2ccccc21	0.03	-0.46	-1.66	-4.14	-3.36	-8.6	-1.74	-4.44	-2.02	-3.98
CNC(=O)c1cncc(/C=C/c2c(C)cccc2C)c1	0.11	0.33	1.36	8.07	44.4	2.95	16.1	25.5	80.9	23.2
NC(=O)c1cc(-c2ccc(F)cc2)cc(-c2ccncc2)c1N	3.83	0.39	-0.62	0.4	3.67	4.53	2.83	10.1	12.7	5.78
CN(c1ccc(NC(=O)Nc2c(Cl)cccc2Cl)cc1)c1ccnc(Nc2cccc(CS(C)(=O)=O)c2)n1	2.21	2.48	3.18	3.5	7.74	7.33	7.13	10.6	33.8	4.12
Fc1ccc(-c2ncn(CCCN3CCOCC3)c2-c2ccncc2)cc1	-1.55	-3.9	1.72	0.95	1.3	1.04	0.84	1.1	-5.4	-4.85
FC(F)(F)c1cccc(Nc2nccc(-c3cnn4nc(-c5ccccc5)ccc34)n2)c1	-0.22	0.52	-0.49	2	0.59	2.67	3.91	5.08	-4.97	4.58
COc1ccc2cc(-c3c(-c4ccncc4)nc(-c4ccc(S(C)(=O)=O)cc4C)n3C)ccc2c1	3.3	1.66	2.57	0.22	0.86	4.84	3.83	9.07	17.6	4.7
NC(=O)c1cc(-c2ccncc2)cc(-c2ccccc2)c1N	2.91	3.41	9.94	15.2	56.3	5.37	8.77	19.8	62.8	16.5
COc1cc(C)c(N(C)C(=O)CN(C)C)cc1Nc1nc(Nc2cccc(F)c2C(N)=O)c2cc[nH]c2n1	1.09	-0.19	1.92	-2.68	-4.61	-1.1	-3.2	3.77	-1.31	2.81
CN(C)CCCNc1nccc(-c2c(-c3ccc(F)cc3)nn3cc(C(F)(F)F)ccc23)n1	-0.54	0.09	1.55	-2.91	-2.04	0.03	1.47	7	9	8.88
C[C@@H](Oc1cc(-n2cnc3ccc(OCC4CCN(C)CC4)cc32)sc1C(N)=O)c1ccccc1Cl	3.47	-2.11	7.41	1.42	1.71	3.99	4.27	8.9	11.6	9.82
O=C1Nc2ccc(I)cc2C1=Cc1cc(Br)c(O)c(Br)c1	1.77	-1.49	-1.12	1.35	1.12	1.79	4.64	7.31	9.77	5.47
O=C(Nc1n[nH]c2nc(-c3ccco3)ccc12)C1CC1	-1.02	0.52	-1.34	-1.58	2.15	1.58	2.28	6.1	7.98	6.87
CN(C)CCOc1ccc(-c2cc(-c3ccc4c(c3)CCC4=NO)c(-c3ccncc3)o2)cc1	0.59	-2.24	-0.02	-1.99	-3.05	0.49	-1.83	-1.28	0.81	-5.39

SMILES	inhibition [1] [%]	inhibition [2] [%]	inhibition [3] [%]	inhibition [4] [%]	inhibition [5] [%]	inhibition [6] [%]	inhibition [7] [%]	inhibition [8] [%]	inhibition [9] [%]	inhibition [10] [%]
Cc1ccc(C(=O)NC(C)C)cc1-c1ccc(C(=O)NCC2CC2)cc1	-3.61	-2.78	-0.98	-1.78	-2.07	-7.27	-6.99	-6.17	-6.72	-9.67
COc1ccc2cc(-c3c(-c4ccncc4)nc(-c4ccc([S+](C)[O-])cc4C)n3C)ccc2c1 (stereo not given)	0.13	-3	3.5	-1.85	-0.23	-1.34	-0.2	-0.17	18.6	1.99
CCN(CC)Cc1ccc(Nc2nccc(-c3cnn4ncccc34)n2)cc1	1.33	0.05	4.64	-3.31	-5.2	-1.76	0.69	6.79	15.2	8.25
COc1cc(N2CCN(C(C)C)CC2)ccc1Nc1nc(Nc2ccc(F)cc2C(=O)NC[C@@H](O)CO)c2cc[nH]c2n1	25.8	11.9	60.2	-2.5	-3.57	0.19	-0.58	9.3	12.5	3.1
O=C(Nc1n[nH]c2nc(-c3ccc(O)cc3)c(Br)cc12)C1CC1	5.37	6.72	8.16	4.79	24.2	8.45	14	15.2	39.2	11.9
Cc1nnc(-c2ccc(C)c(-c3ccc(C(=O)NCc4ccc(Cl)cc4)cc3)c2)o1	3.59	1.86	2.04	-3.78	-3.32	-0.26	-1.93	6.29	5.1	2.73
COc1ccc(C2=C(N3CCc4ccccc43)C(=O)NC2=O)cc1	2.96	1.12	2.08	2.52	0.56	7.52	5.91	10.6	12.4	11
CCc1ccc(Oc2nccc(-c3c(-c4ccc(F)cc4)ncn3C3CCNCC3)n2)cc1	4.64	0.15	8.07	0.72	-0.17	4.68	4.67	9.41	10.6	4.76
Cc1ccc(C(=O)NC2CCC2)cc1-c1ccc(C(=O)NCC2CC2)cc1	-0.05	0.49	1.53	0.5	0.07	2.96	4.24	4.02	0.68	6.98
Clc1ccc(CNc2nccc(-c3cnn4ncccc34)n2)cc1	-0.46	0.01	3.09	1.88	1.02	2.21	3.84	5.02	13	7.93
CN1CCN(CCCNc2nc3ccc(Oc4ccc(NC(=O)Nc5cc(C(F)(F)F)ccc5F)cc4)cc3[nH]2)CC1	-2.83	-0.44	-4.26	-3.26	2.37	-0.6	-0.47	6.02	25.9	9.54
N#Cc1ccc(Oc2nccc(-c3c(-c4ccc(F)cc4)ncn3C3CCNCC3)n2)cc1	3.42	-0.53	0.7	0.81	0.1	2.13	3.63	7.21	9.65	11
NS(=O)(=O)c1ccc(N/N=C2\C(=O)Nc3ccc(C(=O)NCCCn4ccnc4)cc32)cc1	5.05	1.54	4.72	0.32	2.41	1.95	4.65	9.78	18.2	5.33
COc1cc(Nc2ncc3c(C)nc(-c4cccc(C(F)(F)F)c4)n3n2)cc(OC)c1OC	5.56	-1.07	5.23	4.32	17.5	6.02	10.7	22.4	56.1	17.1
CCC(=O)Nc1ccc(C)c(-c2ccc(C(=O)NCC3CC3)cc2)c1	2.33	-0.94	3.59	-1.79	-2.2	1.95	4.02	6.75	8.5	6.82
COc1cccc(/C=N/Nc2ncnc3c2cnn3-c2cccc(OC)c2)c1	2.12	2.14	2.04	-1.3	-1.94	1.72	3.83	6.9	9.69	8.19
Fc1ccc(-c2nc3n(c2-c2ccncc2)CCS3)cc1	0.86	1.02	1.42	-3.82	-3.6	-0.22	-0.79	6.24	3.74	3.72
